Data as given in the supplement of paper PMC12645437, “Orthogonal IMiD-Degron Pairs Induce Selective Protein Degradation in Cells” (ACS Chemical Biology, 2025).
The full ranking holds about 8,300 sequences; the median of “log2 fold change of degron read counts, EGFP-low vs EGFP+ sorted cells (limma voom), compound-induced degradation” is about -1.1, and the highest 2% start at about 3.2. The full list was thinned out, with the highest values kept by preference.

T1: CRBN, Q96SW2
T1 chain: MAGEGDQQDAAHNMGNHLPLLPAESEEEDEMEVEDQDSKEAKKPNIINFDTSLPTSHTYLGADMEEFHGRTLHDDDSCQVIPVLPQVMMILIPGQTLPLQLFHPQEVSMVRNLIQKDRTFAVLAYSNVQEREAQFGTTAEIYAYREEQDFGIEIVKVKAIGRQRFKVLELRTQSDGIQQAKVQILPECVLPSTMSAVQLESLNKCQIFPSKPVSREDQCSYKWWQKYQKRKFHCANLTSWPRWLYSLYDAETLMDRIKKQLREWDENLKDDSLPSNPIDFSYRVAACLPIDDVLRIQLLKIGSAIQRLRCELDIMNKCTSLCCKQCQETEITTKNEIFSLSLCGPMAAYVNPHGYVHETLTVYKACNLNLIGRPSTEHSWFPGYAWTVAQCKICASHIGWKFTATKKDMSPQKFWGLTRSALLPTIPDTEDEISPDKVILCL


Biological target: T1, CRBN, Q96SW2
Assay: log2 fold change of degron read counts, EGFP-low vs EGFP+ sorted cells (limma voom), compound-induced degradation; higher = more compound-induced degradation of the degron-EGFP fusion; degrons are variants of IKZF1/3 zinc finger 2; compound dose not given here
Settings: Jurkat, 18 h
[1] = compound: compound 19 (5-tert-butyl-thalidomide)
[2] = compound: compound 22 (5-morpholino-thalidomide)
[3] = compound: compound 33 (diphenyl IMiD analogue)
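Note: pooled lentiviral library of zinc finger degron-EGFP fusions in mCherry-positive Jurkat cells, FACS-sorted after compound exposure, with degron abundance counted by next-generation sequencing.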

Sequence	log2 fold change of degron read counts [1]	log2 fold change of degron read counts [2]	log2 fold change of degron read counts [3]	log2 fold change of degron read counts (compound: thalidomide)
FGCNQCGRAFTQKGNLLRHIKL [46F_47G_49N_50Q_52G_53R_54A_55F_67L_, Q9UKT9]	-2.18	-2.21	-2.02	-1.91
FSCEICGRSFTQKGNLLRHIKL [46F_47S_49E_50I_52G_53R_54S_55F_67L_, Q9UKT9]	-1.46	-2.51	-1.36	-1.71
FTCPICGHQFTQKGNLLRHIKL [46F_47T_49P_50I_52G_53H_54Q_55F_67L_, Q9UKT9]	0.276	0.993	2.35	2.28
FLCDQCGASFTQKGNLLRHIKL [46F_47L_49D_50Q_52G_53A_54S_55F_67L_, Q9UKT9]	-2	-2.92	-1.43	-3.07
FMCEICGRCFTQKGNLLRHIKL [46F_47M_49E_50I_52G_53R_54C_55F_67L_, Q9UKT9]	-2.91	-2.9	-1.29	-1.79
FTCDQCGAFFTQKGNLLRHIKL [46F_47T_49D_50Q_52G_53A_54F_55F_67L_, Q9UKT9]	-2.38	-2.78	-2.11	-2.23
FQCPICGAEFTQKGNLLRHIKL [46F_47Q_49P_50I_52G_53A_54E_55F_67L_, Q9UKT9]	1.17	1.71	2.51	3.61
FQCNICGAEFTQKGNLLRHIKL [46F_47Q_49N_50I_52G_53A_54E_55F_67L_, Q9UKT9]	-1.13	0.376	1.25	3.24
FSCPICGAEFTQKGNLLRHIKL [46F_47S_49P_50I_52G_53A_54E_55F_67L_, Q9UKT9]	1.92	1.11	1.41	1.11
FVCPICGAEFTQKGNLLRHIKL [46F_47V_49P_50I_52G_53A_54E_55F_67L_, Q9UKT9]	0.162	2.31	1.62	2.6
FYCNICGAEFTQKGNLLRHIKL [46F_47Y_49N_50I_52G_53A_54E_55F_67L_, Q9UKT9]	1.9	1.64	0.908	-1.03
FNCNICGAEFTQKGNLLRHIKL [46F_47N_49N_50I_52G_53A_54E_55F_67L_, Q9UKT9]	-0.383	-1.22	-0.688	-0.836
FTCPQCGAWFTQKGNLLRHIKL [46F_47T_49P_50Q_52G_53A_54W_55F_67L_, Q9UKT9]	-1.97	-1.41	0.47	-0.222
FHCPICGHTFTQKGNLLRHIKL [46F_47H_49P_50I_52G_53H_54T_55F_67L_, Q9UKT9]	-2.42	-2.36	-1.31	-1.65
FQCNQCGHKFTQKGNLLRHIKL [46F_47Q_49N_50Q_52G_53H_54K_55F_67L_, Q9UKT9]	-3.13	-3.72	-2.89	-2.56
FICEICGRSFTQKGNLLRHIKL [46F_47I_49E_50I_52G_53R_54S_55F_67L_, Q9UKT9]	-2.87	-2.13	-1.31	-0.772
FYCEICGRYFTQKGNLLRHIKL [46F_47Y_49E_50I_52G_53R_54Y_55F_67L_, Q9UKT9]	1.09	0.388	-0.525	-1.2

Sequence	log2 fold change of degron read counts [1]	log2 fold change of degron read counts [2]	log2 fold change of degron read counts [3]	log2 fold change of degron read counts (compound: thalidomide)
FKCNICGACFTQKGNLLRHIKL [46F_47K_49N_50I_52G_53A_54C_55F_67L_, Q9UKT9]	-1.31	-2.26	-2.53	-1.43
FSCNICGACFTQKGNLLRHIKL [46F_47S_49N_50I_52G_53A_54C_55F_67L_, Q9UKT9]	0.632	1.69	2.11	1.06
FYCNICGACFTQKGNLLRHIKL [46F_47Y_49N_50I_52G_53A_54C_55F_67L_, Q9UKT9]	2.86	3.15	1.94	0.278
FRCNICGACFTQKGNLLRHIKL [46F_47R_49N_50I_52G_53A_54C_55F_67L_, Q9UKT9]	-1.25	-0.613	0.532	0.406
FWCNICGACFTQKGNLLRHIKL [46F_47W_49N_50I_52G_53A_54C_55F_67L_, Q9UKT9]	2.95	3.36	1.98	0.445
FQCNICGACFTQKGNLLRHIKL [46F_47Q_49N_50I_52G_53A_54C_55F_67L_, Q9UKT9]	-0.735	1.82	1.65	3.38
FVCDQCGAFFTQKGNLLRHIKL [46F_47V_49D_50Q_52G_53A_54F_55F_67L_, Q9UKT9]	-2.6	-2.32	-2.12	-2.19
FFCSVCGHPFTQKGNLLRHIKL [46F_47F_49S_50V_52G_53H_54P_55F_67L_, Q9UKT9]	-0.493	-1.26	-1.56	-1.25
FMCPVCGAHFTQKGNLLRHIKL [46F_47M_49P_50V_52G_53A_54H_55F_67L_, Q9UKT9]	-0.687	0.177	2.13	0.77
FWCPVCGAHFTQKGNLLRHIKL [46F_47W_49P_50V_52G_53A_54H_55F_67L_, Q9UKT9]	2.57	3.79	1.99	0.84
FVCPVCGAHFTQKGNLLRHIKL [46F_47V_49P_50V_52G_53A_54H_55F_67L_, Q9UKT9]	-0.62	1.87	1.15	2.07
FYCPVCGAHFTQKGNLLRHIKL [46F_47Y_49P_50V_52G_53A_54H_55F_67L_, Q9UKT9]	2.89	3.48	2.31	0.928
FGCPVCGAHFTQKGNLLRHIKL [46F_47G_49P_50V_52G_53A_54H_55F_67L_, Q9UKT9]	2.85	0.903	1.38	0.174
FDCPVCGAHFTQKGNLLRHIKL [46F_47D_49P_50V_52G_53A_54H_55F_67L_, Q9UKT9]	2.9	1.04	0.819	1.19
FRCPVCGAHFTQKGNLLRHIKL [46F_47R_49P_50V_52G_53A_54H_55F_67L_, Q9UKT9]	-0.862	-0.227	0.973	0.478
FACPVCGAHFTQKGNLLRHIKL [46F_47A_49P_50V_52G_53A_54H_55F_67L_, Q9UKT9]	2.93	1.05	0.871	0.221
FQCPVCGAHFTQKGNLLRHIKL [46F_47Q_49P_50V_52G_53A_54H_55F_67L_, Q9UKT9]	-0.252	1.64	1.32	3.27
